Rows were chosen to be rich in hits. Some 3.5% of all compounds tested hit in one or more screens of this group.
MITF primary: MITF inhibitors, primary screen, biochemical, AlphaScreen, human | AlphaScreen MITF homodimerization, bead proximity signal | inhibition, % at 2.6 µM | Microphthalmia-associated transcription factor (Homo sapiens), O75030 | 650,000 tested, 0.91% active; in the data active = inhibition above about 50%;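 note: 0% = vehicle wells with protein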
Target sequence (O75030 whole entry, looked up): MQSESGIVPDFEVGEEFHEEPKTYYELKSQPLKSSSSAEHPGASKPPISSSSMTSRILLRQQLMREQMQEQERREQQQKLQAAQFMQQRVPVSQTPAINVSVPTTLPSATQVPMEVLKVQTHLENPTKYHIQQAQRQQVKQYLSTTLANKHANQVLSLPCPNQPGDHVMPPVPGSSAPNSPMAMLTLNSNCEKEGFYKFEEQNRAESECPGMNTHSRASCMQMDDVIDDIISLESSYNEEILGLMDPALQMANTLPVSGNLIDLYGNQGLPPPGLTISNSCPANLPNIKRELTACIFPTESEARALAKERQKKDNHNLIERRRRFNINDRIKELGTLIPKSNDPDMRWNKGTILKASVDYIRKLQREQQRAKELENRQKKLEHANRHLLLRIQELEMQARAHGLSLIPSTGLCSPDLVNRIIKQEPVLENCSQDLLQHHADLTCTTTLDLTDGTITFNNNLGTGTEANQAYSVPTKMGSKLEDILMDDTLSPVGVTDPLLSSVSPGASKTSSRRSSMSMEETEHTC
TEAD-YAP inh: TEAD-YAP interaction inhibition, primary screen, TEAD-YAP interaction inhibitor project, luminescence, HEK-TIYL cells. TEAD-Gal4/YAP UAS-luciferase luminescence. inhibition, % at 9.12 µM. 640,000 tested, 1.4% active; in the data active = inhibition above about 32%;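 note: 0% = median of test compound wells and 100% = reference inhibitor wells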
FBW7 activator: FBW7 E3 ligase activators, primary screen, biochemical, AlphaScreen, human | AlphaScreen FBW7–phospho-cyclin E peptide binding, activator screen | normalized activity (activation), % at 26.1 µM | 650,000 tested, 0.13% active; in the data active = normalized activity above about 1.9%;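 note: purified mutant Fbw7 with reduced substrate affinity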
GPR151 activ: activators of human GPR151, primary screen, cell-based, PathHunter beta-arrestin, luminescence; PathHunter beta-arrestin GPR151 cells; activation, % at 11.2 µM; G-protein coupled receptor 151 (Homo sapiens), Q8TDV0; 650,000 tested, 1% active; AID 1508602, 2020; in the data active = activation above about 4.9%;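 note: 0% = median of compound wells and 100% = cells with positive control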
MITF inh conf: MITF inhibitors, retest of hits, confirmation, biochemical, AlphaScreen, triplicate | shares compounds with MITF primary | AlphaScreen MITF homodimerization, biotin/His-MITF beads | inhibition, % at 2.6 µM | 4,700 tested, 16% active | AID 1259372, 2018;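 active = inhibition above a cutoff derived from the DMSO control wells, cut at about 28% in these data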;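 note: 0% = MITF dimer wells with DMSO only; inhibitors lower the bead chemiluminescence by keeping MITF from dimerizing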
AS interf DR: AlphaScreen optical interference compounds, dose response, counter-screen, biochemical, HTS | shares compounds with MITF primary | AlphaScreen optical interference counterscreen, cell-free | IC50, µM | 480 tested, 6% active; call rule not given here
AlphaScreen intf2: AlphaScreen optical interference compounds, counter-screen for MITF inhibitor project, biochemical, triplicate. shares compounds with MITF primary. LysRS AlphaScreen counterscreen, signal interference. inhibition, % at 2.6 µM. 4,700 tested, 7.6% active;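 active = inhibition above a cutoff derived from the DMSO control wells, cut at about 30% in these data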
* hit, by the source's call.

What do the screens show for `O=CC12c3ccccc3C(c3ccccc31)C1C(=O)N(c3ccccc3)C(=O)C12` (configuration not stated)?
MITF primary: 6.3; TEAD-YAP inh: 19.5; FBW7 activator: 0.3; GPR151 activ: -0.9

How did O=S(=O)(c1ccccc1)N1CCN(Cc2ccccc2Br)CC1 do in these assays?
MITF primary: 72.9*; TEAD-YAP inh: 6.2; FBW7 activator: 0.0; GPR151 activ: 0.0; MITF inh conf: 10.1; AlphaScreen intf2: 15.7

Results for Clc1cccc(Cl)c1OCCCCn1ccnc1 ?
MITF primary: 52.2*; TEAD-YAP inh: -0.2; FBW7 activator: -0.1; GPR151 activ: 0.6; MITF inh conf: 4.5; AlphaScreen intf2: 4.9

What do the screens show for `O=S(=O)(c1ccccc1)N1CCN(CC2CC=CCC2)CC1` (configuration not stated)?
MITF primary: 52.1*; TEAD-YAP inh: 1.5; FBW7 activator: -0.2; GPR151 activ: -0.1; MITF inh conf: -0.7; AlphaScreen intf2: 0.8

How did O=C1CCCC2=C1C(c1cccc(Br)c1)Nc1ccccc1N2 (configuration not stated) do in these assays?
MITF primary: 13.8; TEAD-YAP inh: -2.0; FBW7 activator: 0.4; GPR151 activ: -0.4

What do the screens show for `Cn1c(=O)c2ccccc2n2c(SCC(=O)NC3CCCCC3)nnc12`?
MITF primary: 72.6*; TEAD-YAP inh: 3.5; FBW7 activator: -0.1; GPR151 activ: 1.0; MITF inh conf: 2.3; AlphaScreen intf2: 15.1

How did COc1cccc(OC)c1CN1CCC(OC(=O)Nc2ccccc2)CC1 do in these assays?
MITF primary: -1.4; TEAD-YAP inh: -16.3; FBW7 activator: -0.2; GPR151 activ: 0.0

How did COc1ccccc1OCC#CCn1ccnc1 do in these assays?
MITF primary: 63.3*; TEAD-YAP inh: 0.8; FBW7 activator: -0.2; GPR151 activ: -1.2; MITF inh conf: 9.7; AlphaScreen intf2: 18.8

How did Cc1ccc2c(c1)cc(CN(C1CCCC1)S(=O)(=O)c1ccccc1)c1nnnn12 do in these assays?
MITF primary: -12.6; TEAD-YAP inh: 2.1; FBW7 activator: -0.2; GPR151 activ: -0.4

Results for C=CCOc1ccccc1CN(C)CCc1ccccn1 ?
MITF primary: 64.8*; TEAD-YAP inh: 8.9; FBW7 activator: 0.2; GPR151 activ: -0.4; MITF inh conf: -11.7; AlphaScreen intf2: -7.2

Results for Cc1cccn2c(=O)c3c(nc12)CCN(C(=O)Nc1cccc(C(F)(F)F)c1)C3 ?
MITF primary: 50.6*; TEAD-YAP inh: 7.0; FBW7 activator: 0.0; GPR151 activ: -0.6; MITF inh conf: 7.2; AlphaScreen intf2: 17.3

Results for NC(=O)COC(=O)c1cc2c(s1)CCC2 ?
MITF primary: 61.6*; TEAD-YAP inh: 10.1; FBW7 activator: 0.3; GPR151 activ: 0.6; MITF inh conf: 59.7*; AS interf DR: >6.91; AlphaScreen intf2: 14.8

How did CCOC(=O)c1c(-c2ccccc2)csc1NC(=O)CCC(=O)O do in these assays?
MITF primary: 11.5; TEAD-YAP inh: 11.4; FBW7 activator: -0.1; GPR151 activ: 0.6

What do the screens show for `CCOC(=O)c1c(Nc2ccccc2N)cc(C)nc1C`?
MITF primary: 68.3*; TEAD-YAP inh: -6.4; FBW7 activator: 0.1; GPR151 activ: 0.4; MITF inh conf: -3.2; AlphaScreen intf2: 5.2

How did CC(C)(C)C(=O)COC(=O)c1cccc(N2C(=O)c3ccccc3C2=O)c1 do in these assays?
MITF primary: 52.6*; TEAD-YAP inh: 0.7; FBW7 activator: 0.0; GPR151 activ: -0.2; MITF inh conf: 7.2; AlphaScreen intf2: -2.4

Results for Cc1ccc(N(C(=O)C(Cl)(Cl)Cl)C2C=CS(=O)(=O)C2)cc1 (configuration not stated) ?
MITF primary: 8.2; TEAD-YAP inh: -2.2; FBW7 activator: 0.0; GPR151 activ: 1.1

What do the screens show for `O=C(Cc1cn(-c2ccc(N3CCOCC3)nn2)c2ccccc12)NCCCN1CCCC1=O`?
MITF primary: -5.5; TEAD-YAP inh: -7.6; FBW7 activator: 0.2; GPR151 activ: -1.1

How did O=[N+]([O-])c1ccccc1OCCOCCOc1cccc2cccnc12 do in these assays?
MITF primary: 68.5*; TEAD-YAP inh: -4.2; FBW7 activator: 0.6; GPR151 activ: 2.8; MITF inh conf: 8.3; AlphaScreen intf2: 15.7

What do the screens show for `COCCCNC(=S)NNC(=O)c1ccccn1`?
MITF primary: 114.0*; TEAD-YAP inh: 11.7; FBW7 activator: -1.5; GPR151 activ: 1.4; MITF inh conf: 113.5*; AlphaScreen intf2: 100.3*

What do the screens show for `CC(NC(=O)C1CCN(Cc2ccccc2)CC1)c1ccccc1` (configuration not stated)?
MITF primary: 52.8*; TEAD-YAP inh: 3.9; FBW7 activator: 0.2; GPR151 activ: 0.4; MITF inh conf: 10.4; AlphaScreen intf2: 6.9

How did CC1=CC(=O)C=C(C)C1=NOC(=O)c1ccc([N+](=O)[O-])cc1 do in these assays?
MITF primary: 7.7; TEAD-YAP inh: 5.2; FBW7 activator: 0.5; GPR151 activ: -1.7

What do the screens show for `CCc1ccc(-c2cn3cc(C)ccc3n2)cc1`?
MITF primary: -103.9; TEAD-YAP inh: -1.0; FBW7 activator: 0.0; GPR151 activ: -2.1

How did CC1=C(C(=O)OCCOc2ccccc2)C(c2coc3ccc(Cl)cc3c2=O)C2=C(CCCC2=O)N1 (configuration not stated) do in these assays?
MITF primary: -16.3; TEAD-YAP inh: -0.8; FBW7 activator: 0.0; GPR151 activ: -0.5

What do the screens show for `COc1cc(/C=C2/N=C(c3ccco3)OC2=O)cc(Cl)c1OC(=O)c1ccccc1`?
MITF primary: 8.1; TEAD-YAP inh: 5.5; FBW7 activator: 0.1; GPR151 activ: 0.2

How did O=C(CNC(=O)C12CC3CC(CC(C3)C1)C2)N1CCOCC1 do in these assays?
MITF primary: 1.0; TEAD-YAP inh: -1.1; FBW7 activator: -0.2; GPR151 activ: -1.0

What do the screens show for `O=C(O)CN1CC2([N+](=O)[O-])C=CCC([N+](=O)[O-])(C1)C2` (configuration not stated)?
MITF primary: 55.0*; TEAD-YAP inh: 0.7; FBW7 activator: 0.0; GPR151 activ: 2.1; MITF inh conf: 4.6; AlphaScreen intf2: 27.6

Results for CCCCN(Cc1ccco1)C(=O)C(=O)Nc1ccc2nc3n(c(=O)c2c1)CCCCC3 ?
MITF primary: 75.9*; TEAD-YAP inh: -1.7; FBW7 activator: 1.0; GPR151 activ: -1.0; MITF inh conf: 7.8; AlphaScreen intf2: 20.9

Results for CCN(CC)CC(=O)Nc1ccc(OC)cc1 ?
MITF primary: 52.0*; TEAD-YAP inh: -9.2; FBW7 activator: 0.9; GPR151 activ: -0.7; MITF inh conf: 28.1*; AS interf DR: >6.48; AlphaScreen intf2: 17.8

What do the screens show for `COc1cc(CN2CCN(C(=O)c3cccc(F)c3)CC2)cc(OC)c1O`?
MITF primary: 67.7*; TEAD-YAP inh: -1.4; FBW7 activator: -0.4; GPR151 activ: 0.1; MITF inh conf: -2.8; AlphaScreen intf2: 5.8
